# Experiments:
# [1] = target: T1, Serine/threonine-protein kinase 3 (Homo sapiens) (UniProt Q13188); conditions: at 1 µM
# T1 sequence (whole entry): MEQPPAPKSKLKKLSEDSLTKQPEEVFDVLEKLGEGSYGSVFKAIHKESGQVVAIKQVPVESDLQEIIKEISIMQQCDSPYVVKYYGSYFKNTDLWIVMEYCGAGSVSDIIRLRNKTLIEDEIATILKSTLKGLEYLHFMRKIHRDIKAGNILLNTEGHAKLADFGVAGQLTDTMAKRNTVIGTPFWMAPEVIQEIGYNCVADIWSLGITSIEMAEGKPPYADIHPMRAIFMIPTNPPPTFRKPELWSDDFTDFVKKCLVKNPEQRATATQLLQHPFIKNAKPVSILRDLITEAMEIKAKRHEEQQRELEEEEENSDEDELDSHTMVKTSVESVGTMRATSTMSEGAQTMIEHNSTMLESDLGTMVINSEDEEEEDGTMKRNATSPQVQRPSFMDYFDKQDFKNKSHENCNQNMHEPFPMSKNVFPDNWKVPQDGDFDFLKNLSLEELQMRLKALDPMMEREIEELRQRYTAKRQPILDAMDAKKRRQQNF
# [2] = target: T1, Serine/threonine-protein kinase 3 (Homo sapiens); conditions: at 10 µM
# [3] = target: Serine/threonine-protein kinase 24 (Homo sapiens) (UniProt Q9Y6E0); conditions: at 1 µM
# [4] = target: Serine/threonine-protein kinase 24 (Homo sapiens) (UniProt Q9Y6E0); conditions: at 10 µM
# [5] = target: Hepatocyte growth factor receptor (Homo sapiens) (UniProt P08581); conditions: at 1 µM
# [6] = target: Hepatocyte growth factor receptor (Homo sapiens) (UniProt P08581); conditions: at 10 µM
# [7] = target: MAP kinase-interacting serine/threonine-protein kinase 2 (Homo sapiens) (UniProt Q9HBH9); conditions: at 1 µM
# [8] = target: MAP kinase-interacting serine/threonine-protein kinase 2 (Homo sapiens) (UniProt Q9HBH9); conditions: at 10 µM
# [9] = target: T2, Muscle, skeletal receptor tyrosine-protein kinase (Homo sapiens) (UniProt O15146); conditions: at 1 µM
# T2 sequence (whole entry): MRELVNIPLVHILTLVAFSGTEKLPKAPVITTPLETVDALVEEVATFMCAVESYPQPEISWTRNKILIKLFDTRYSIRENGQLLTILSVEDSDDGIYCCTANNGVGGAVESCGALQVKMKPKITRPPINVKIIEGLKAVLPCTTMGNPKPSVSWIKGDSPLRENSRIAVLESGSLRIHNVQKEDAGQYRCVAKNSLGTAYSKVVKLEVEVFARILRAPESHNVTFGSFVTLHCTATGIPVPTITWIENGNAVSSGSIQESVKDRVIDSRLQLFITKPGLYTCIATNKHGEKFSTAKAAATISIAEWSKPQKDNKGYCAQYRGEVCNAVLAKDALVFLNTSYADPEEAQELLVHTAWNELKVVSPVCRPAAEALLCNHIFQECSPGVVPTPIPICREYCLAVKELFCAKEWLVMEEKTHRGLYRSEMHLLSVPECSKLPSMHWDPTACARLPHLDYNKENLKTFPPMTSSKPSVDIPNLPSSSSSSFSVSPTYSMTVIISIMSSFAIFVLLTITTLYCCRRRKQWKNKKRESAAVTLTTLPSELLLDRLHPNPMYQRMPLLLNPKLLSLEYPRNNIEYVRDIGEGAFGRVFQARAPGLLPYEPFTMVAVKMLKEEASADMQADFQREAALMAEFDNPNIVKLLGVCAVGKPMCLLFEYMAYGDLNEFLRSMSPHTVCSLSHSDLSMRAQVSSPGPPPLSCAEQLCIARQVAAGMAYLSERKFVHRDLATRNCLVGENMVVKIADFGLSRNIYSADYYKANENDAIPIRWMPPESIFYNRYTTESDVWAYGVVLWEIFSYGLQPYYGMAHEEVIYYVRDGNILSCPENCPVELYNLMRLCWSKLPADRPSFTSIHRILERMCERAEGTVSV
# [10] = target: T2, Muscle, skeletal receptor tyrosine-protein kinase (Homo sapiens); conditions: at 10 µM
# [11] = target: T3, Serine/threonine-protein kinase Nek11 (Homo sapiens) (UniProt Q8NG66); conditions: at 1 µM
# T3 sequence (whole entry): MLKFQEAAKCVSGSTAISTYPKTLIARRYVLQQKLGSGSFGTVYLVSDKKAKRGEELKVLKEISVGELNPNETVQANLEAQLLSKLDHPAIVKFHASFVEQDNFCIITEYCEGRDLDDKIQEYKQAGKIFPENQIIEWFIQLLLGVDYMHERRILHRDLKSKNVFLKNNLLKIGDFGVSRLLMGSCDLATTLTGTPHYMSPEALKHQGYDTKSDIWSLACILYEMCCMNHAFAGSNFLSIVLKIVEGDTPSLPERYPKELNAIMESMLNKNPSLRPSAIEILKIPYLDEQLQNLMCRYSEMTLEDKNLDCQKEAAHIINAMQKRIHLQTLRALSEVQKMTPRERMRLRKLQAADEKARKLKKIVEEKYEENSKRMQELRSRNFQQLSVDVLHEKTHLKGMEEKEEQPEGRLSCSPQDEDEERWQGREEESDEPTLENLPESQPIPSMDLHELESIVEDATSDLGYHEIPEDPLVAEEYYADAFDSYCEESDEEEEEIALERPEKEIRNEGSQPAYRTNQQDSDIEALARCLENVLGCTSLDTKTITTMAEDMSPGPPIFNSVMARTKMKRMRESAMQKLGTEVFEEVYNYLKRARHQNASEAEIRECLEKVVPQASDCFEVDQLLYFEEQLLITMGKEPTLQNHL
# [12] = target: T3, Serine/threonine-protein kinase Nek11 (Homo sapiens); conditions: at 10 µM
# [13] = target: T4, Serine/threonine-protein kinase Nek2 (Homo sapiens) (UniProt P51955); conditions: at 1 µM
# T4 sequence (whole entry): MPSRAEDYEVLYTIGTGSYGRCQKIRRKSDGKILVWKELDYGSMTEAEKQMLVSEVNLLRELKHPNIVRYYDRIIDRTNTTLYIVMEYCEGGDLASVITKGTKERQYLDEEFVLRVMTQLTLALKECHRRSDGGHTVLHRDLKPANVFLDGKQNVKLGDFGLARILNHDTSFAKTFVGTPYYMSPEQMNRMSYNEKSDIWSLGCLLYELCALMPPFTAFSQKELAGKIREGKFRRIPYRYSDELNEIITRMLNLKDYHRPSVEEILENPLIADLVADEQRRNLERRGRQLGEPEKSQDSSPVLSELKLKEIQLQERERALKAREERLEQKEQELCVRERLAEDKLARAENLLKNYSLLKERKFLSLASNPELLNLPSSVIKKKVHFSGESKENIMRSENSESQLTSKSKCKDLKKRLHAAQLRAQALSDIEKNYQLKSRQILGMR
# [14] = target: T4, Serine/threonine-protein kinase Nek2 (Homo sapiens); conditions: at 10 µM
# [15] = target: T5, Serine/threonine-protein kinase Nek3 (Homo sapiens) (UniProt P51956); conditions: at 1 µM
# T5 sequence (whole entry): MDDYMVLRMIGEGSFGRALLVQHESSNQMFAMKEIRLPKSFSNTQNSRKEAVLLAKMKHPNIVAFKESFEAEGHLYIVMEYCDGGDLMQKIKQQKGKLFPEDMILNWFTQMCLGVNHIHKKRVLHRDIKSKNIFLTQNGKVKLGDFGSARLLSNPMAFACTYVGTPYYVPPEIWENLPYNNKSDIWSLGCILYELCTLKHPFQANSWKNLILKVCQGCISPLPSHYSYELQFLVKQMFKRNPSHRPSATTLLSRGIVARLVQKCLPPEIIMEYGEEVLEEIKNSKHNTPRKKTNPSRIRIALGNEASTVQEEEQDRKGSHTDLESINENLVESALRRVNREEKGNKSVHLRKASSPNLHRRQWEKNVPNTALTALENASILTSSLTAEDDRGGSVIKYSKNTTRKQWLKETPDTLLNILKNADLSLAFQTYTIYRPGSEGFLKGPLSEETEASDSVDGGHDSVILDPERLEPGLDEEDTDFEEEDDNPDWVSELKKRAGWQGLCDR
# [16] = target: T6, Tyrosine-protein kinase Mer (Homo sapiens) (UniProt Q12866); conditions: at 1 µM
# T6 sequence (whole entry): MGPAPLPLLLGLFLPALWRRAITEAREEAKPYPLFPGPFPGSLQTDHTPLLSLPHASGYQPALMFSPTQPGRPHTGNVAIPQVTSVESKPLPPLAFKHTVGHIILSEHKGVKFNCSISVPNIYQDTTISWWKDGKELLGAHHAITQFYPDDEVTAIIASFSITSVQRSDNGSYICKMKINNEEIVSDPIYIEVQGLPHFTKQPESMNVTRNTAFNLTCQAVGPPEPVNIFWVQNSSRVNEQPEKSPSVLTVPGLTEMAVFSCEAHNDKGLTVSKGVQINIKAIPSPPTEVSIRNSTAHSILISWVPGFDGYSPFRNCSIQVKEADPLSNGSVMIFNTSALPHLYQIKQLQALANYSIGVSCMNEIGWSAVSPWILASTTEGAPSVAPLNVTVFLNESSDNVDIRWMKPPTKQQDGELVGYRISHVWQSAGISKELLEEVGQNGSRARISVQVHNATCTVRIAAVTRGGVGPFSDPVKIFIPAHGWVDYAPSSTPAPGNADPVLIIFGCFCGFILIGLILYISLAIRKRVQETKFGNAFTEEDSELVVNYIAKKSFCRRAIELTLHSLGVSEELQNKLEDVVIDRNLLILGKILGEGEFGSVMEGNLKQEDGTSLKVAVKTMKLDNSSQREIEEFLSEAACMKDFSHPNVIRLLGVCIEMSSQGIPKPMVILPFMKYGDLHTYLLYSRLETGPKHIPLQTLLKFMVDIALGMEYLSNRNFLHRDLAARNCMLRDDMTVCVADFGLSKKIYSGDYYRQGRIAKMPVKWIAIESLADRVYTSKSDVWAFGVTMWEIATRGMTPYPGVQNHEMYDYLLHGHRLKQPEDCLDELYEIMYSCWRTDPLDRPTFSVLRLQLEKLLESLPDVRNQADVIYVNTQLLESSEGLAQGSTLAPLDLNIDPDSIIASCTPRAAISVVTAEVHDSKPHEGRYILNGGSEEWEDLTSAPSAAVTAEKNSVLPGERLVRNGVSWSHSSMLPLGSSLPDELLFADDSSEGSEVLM
# [17] = target: T6, Tyrosine-protein kinase Mer (Homo sapiens); conditions: at 10 µM
# [18] = target: T5, Serine/threonine-protein kinase Nek3 (Homo sapiens); conditions: at 10 µM
# [19] = target: Serine/threonine-protein kinase tousled-like 2 (Homo sapiens) (UniProt Q86UE8); conditions: at 1 µM
# [20] = target: Serine/threonine-protein kinase tousled-like 2 (Homo sapiens) (UniProt Q86UE8); conditions: at 10 µM
# MAP kinase-interacting serine/threonine-protein kinase 2 (Homo sapiens), sequence (Q9HBH9 whole entry, looked up): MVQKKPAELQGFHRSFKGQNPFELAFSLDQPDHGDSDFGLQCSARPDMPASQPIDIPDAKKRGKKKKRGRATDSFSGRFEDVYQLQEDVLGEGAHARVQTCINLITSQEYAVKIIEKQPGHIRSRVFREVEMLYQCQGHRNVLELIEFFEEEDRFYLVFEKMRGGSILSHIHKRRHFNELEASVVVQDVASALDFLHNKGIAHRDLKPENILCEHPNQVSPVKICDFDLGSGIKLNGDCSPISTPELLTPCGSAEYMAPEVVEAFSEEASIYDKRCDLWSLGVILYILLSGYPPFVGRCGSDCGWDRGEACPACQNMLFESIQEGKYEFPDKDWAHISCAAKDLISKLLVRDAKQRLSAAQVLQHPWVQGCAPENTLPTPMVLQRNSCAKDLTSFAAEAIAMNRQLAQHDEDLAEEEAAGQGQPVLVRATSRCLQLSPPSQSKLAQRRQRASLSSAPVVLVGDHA
# Hepatocyte growth factor receptor (Homo sapiens), sequence (P08581 whole entry): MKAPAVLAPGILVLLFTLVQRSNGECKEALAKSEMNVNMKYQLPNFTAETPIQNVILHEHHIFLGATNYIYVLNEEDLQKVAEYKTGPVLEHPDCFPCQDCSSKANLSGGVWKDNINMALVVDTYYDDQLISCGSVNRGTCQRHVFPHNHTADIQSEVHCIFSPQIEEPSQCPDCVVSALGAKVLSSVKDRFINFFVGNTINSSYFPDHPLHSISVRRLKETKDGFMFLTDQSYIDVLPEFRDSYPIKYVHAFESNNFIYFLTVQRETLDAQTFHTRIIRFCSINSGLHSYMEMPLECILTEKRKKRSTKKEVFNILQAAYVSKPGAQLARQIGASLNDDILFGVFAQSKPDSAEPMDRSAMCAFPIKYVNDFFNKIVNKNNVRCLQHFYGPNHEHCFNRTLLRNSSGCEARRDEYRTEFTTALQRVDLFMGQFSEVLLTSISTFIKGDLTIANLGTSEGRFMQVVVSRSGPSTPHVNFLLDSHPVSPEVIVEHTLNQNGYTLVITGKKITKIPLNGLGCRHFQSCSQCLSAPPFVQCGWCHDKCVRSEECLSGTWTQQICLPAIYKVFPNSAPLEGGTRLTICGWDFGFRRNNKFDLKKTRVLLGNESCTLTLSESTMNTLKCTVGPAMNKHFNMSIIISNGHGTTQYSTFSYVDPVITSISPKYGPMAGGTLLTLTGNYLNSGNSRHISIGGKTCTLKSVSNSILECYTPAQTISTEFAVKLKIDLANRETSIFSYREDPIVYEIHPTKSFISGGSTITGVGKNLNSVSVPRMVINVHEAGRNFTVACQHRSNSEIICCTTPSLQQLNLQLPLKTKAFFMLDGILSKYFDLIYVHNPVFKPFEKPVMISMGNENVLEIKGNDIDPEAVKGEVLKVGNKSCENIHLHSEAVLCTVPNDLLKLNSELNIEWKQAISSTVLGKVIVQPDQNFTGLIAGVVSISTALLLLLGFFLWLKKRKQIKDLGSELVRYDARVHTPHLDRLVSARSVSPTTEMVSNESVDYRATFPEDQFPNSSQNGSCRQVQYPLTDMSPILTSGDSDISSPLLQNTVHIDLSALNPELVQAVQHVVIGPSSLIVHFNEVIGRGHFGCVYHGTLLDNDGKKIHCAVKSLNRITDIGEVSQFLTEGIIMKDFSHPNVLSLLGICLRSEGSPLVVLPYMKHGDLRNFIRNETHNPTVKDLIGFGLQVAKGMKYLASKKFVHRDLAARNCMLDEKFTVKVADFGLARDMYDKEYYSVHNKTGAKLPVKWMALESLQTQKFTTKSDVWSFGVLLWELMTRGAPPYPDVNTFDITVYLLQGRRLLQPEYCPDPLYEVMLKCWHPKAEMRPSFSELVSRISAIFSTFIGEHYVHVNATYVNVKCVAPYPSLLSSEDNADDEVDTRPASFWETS
# Serine/threonine-protein kinase tousled-like 2 (Homo sapiens), sequence (Q86UE8 whole entry, looked up): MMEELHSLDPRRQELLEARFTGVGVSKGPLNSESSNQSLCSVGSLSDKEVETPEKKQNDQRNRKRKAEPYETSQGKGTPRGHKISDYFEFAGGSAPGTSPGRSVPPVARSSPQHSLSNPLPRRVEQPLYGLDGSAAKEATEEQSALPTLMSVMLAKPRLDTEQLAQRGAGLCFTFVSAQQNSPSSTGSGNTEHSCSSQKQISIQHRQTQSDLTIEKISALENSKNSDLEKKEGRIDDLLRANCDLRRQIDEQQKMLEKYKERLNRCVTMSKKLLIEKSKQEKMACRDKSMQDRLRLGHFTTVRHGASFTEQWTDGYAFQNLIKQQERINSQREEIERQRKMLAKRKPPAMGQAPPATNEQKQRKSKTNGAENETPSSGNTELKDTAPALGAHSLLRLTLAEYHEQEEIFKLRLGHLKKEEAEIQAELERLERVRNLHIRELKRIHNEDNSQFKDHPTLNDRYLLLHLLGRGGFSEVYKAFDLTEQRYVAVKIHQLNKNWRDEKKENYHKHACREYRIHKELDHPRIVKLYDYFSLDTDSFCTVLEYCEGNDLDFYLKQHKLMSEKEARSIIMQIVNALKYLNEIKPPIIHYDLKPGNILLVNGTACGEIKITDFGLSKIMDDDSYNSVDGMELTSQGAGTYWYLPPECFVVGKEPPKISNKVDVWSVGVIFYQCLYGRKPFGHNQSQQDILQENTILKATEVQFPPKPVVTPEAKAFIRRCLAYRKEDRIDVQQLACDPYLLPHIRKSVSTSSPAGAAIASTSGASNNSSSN
# Serine/threonine-protein kinase 24 (Homo sapiens), sequence (Q9Y6E0 whole entry, looked up): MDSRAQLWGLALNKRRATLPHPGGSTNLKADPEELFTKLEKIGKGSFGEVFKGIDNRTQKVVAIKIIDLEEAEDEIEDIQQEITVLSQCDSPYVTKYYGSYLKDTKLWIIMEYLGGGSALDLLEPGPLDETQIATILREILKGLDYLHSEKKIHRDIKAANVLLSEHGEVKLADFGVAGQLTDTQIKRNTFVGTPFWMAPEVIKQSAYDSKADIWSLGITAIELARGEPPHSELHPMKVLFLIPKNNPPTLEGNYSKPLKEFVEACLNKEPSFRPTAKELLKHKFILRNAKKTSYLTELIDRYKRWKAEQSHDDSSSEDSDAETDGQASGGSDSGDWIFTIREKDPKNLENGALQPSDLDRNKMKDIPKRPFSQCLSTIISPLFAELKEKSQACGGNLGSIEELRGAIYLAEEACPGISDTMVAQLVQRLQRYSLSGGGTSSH
Structure (SMILES),residual activity [1] [%],residual activity [2] [%],residual activity [3] [%],residual activity [4] [%],residual activity [5] [%],residual activity [6] [%],residual activity [7] [%],residual activity [8] [%],residual activity [9] [%],residual activity [10] [%],residual activity [11] [%],residual activity [12] [%],residual activity [13] [%],residual activity [14] [%],residual activity [15] [%],residual activity [16] [%],residual activity [17] [%],residual activity [18] [%],residual activity [19] [%],residual activity [20] [%]
Cn1c2ccccc2c2c3c(c4c5ccccc5n(CCC#N)c4c21)CNC3=O,2,2,47,57,107,106,10,10,32,37,49,60,76,82,100,–,–,–,–,–
N#C/C(=C1/Nc2ccccc2S1)c1ccnc(NCCc2cccnc2)n1,97,56,89,61,138,74,36,8,–,–,45,6,–,82,–,82,69,–,–,–
O=C(NC(NC(=S)Nc1ccc(F)c([N+](=O)[O-])c1)C(Cl)(Cl)Cl)C(c1ccccc1)c1ccccc1 (centres undefined),98,71,86,82,–,–,–,–,85,98,86,49,90,88,94,–,–,89,99,94
O=C1NC(=O)C(c2cn(CCCO)c3ncccc23)=C1c1cnccn1,92,91,73,57,–,–,76,67,81,84,72,82,–,–,–,89,86,–,98,82
O=C(Nc1nc2ccccc2n1CCN1CCOCC1)c1cccc([N+](=O)[O-])c1,102,83,71,74,–,–,–,–,–,–,84,74,75,–,106,75,65,85,–,–
O=C1NC(=O)C(c2cn(CCCn3ccnc3)c3ccccc23)=C1Nc1ccccc1,64,13,20,8,114,79,–,–,77,65,59,44,–,–,110,–,–,104,44,7
O=C(Nc1ccc(Cl)cc1)c1ccccc1NCc1ccncc1,–,–,72,77,–,–,–,–,–,–,–,–,–,–,–,101,99,–,–,–
COc1ccc(CNC(=O)Nc2ncc([N+](=O)[O-])s2)cc1,–,–,69,80,–,–,–,–,68,67,51,66,–,–,–,–,–,–,–,74
CN([C@@H](Cc1ccc(OS(=O)(=O)c2cccc3cnccc23)cc1)C(=O)N1CCN(c2ccccc2)CC1)S(=O)(=O)c1cccc2cnccc12,99,–,–,–,85,114,–,–,115,–,–,–,–,–,99,–,–,99,–,–
NC(=O)Nc1sc(-c2ccc(F)cc2)cc1C(N)=O,–,–,38,6,–,–,72,24,62,15,25,5,87,58,69,54,9,48,72,27
CCCCc1c(-c2ccc(OC)cc2)[nH]c2nccnc12,–,68,70,60,118,–,–,–,88,87,80,81,–,83,87,68,80,–,87,86
NC(=O)c1ccc(-c2nc(-c3ccc4c(c3)OCCO4)c(-c3ccccn3)[nH]2)cc1,–,–,91,82,–,–,–,–,–,–,57,65,95,91,85,–,–,93,91,87
O=C(O)/C=C/c1cc(Br)c(Br)c(Br)c1Br,–,–,105,85,93,84,74,–,106,98,85,54,–,–,81,104,94,108,101,93
O=C(c1ccccc1)c1ccc(N2CCOCC2)cc1O,–,95,86,68,86,66,–,80,–,86,89,–,90,–,–,–,85,–,–,–
Nc1ncnc2c1cnn2-c1ccccc1,–,93,68,84,98,85,56,22,–,88,79,88,83,99,–,101,92,91,–,–
Cc1cc(C)c(/C=C2\C(=O)Nc3ccccc32)[nH]1,–,–,–,72,101,98,–,–,–,12,–,98,–,–,–,4,2,106,105,62
COc1ccc(Cl)cc1NC(=O)Nc1cc(C)nc2ccccc12,–,–,70,83,89,80,–,–,97,71,79,93,78,86,–,–,–,–,97,95
COc1ccc(-c2cnc3c(-c4ccsc4)cnn3c2)cc1,–,–,67,81,–,–,95,87,–,–,–,–,–,–,–,–,–,–,–,–
